Experimental data as given in PubChem BioAssay AID2642 (Johns Hopkins Ion Channel Center, 2010).
In all, about 310,000 compounds went through this assay and about 3,900 (1.3%) were called active.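 How the source made its calls: active means compounds whose thallium flux B-score, printed positive for inhibition, exceeds three library SD while starting fluorescence stays within three; inactive means the rest.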 The sample as a whole holds a higher share of actives than the screen did.

molecular target: Potassium voltage-gated channel subfamily KQT member 1 (Homo sapiens) (UniProt P51787); assay: KCNQ1 potassium current blockers – cell-based, thallium flux, high-throughput, primary screen (AID 2642); details: CHO-K1 KCNQ1, FluxOR thallium flux fluorescence, at 10 µM; hits give high values;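 further: channel opened by potassium depolarization with thallium stimulus after 20 min compound exposure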
Sequence (P51787 whole entry, looked up): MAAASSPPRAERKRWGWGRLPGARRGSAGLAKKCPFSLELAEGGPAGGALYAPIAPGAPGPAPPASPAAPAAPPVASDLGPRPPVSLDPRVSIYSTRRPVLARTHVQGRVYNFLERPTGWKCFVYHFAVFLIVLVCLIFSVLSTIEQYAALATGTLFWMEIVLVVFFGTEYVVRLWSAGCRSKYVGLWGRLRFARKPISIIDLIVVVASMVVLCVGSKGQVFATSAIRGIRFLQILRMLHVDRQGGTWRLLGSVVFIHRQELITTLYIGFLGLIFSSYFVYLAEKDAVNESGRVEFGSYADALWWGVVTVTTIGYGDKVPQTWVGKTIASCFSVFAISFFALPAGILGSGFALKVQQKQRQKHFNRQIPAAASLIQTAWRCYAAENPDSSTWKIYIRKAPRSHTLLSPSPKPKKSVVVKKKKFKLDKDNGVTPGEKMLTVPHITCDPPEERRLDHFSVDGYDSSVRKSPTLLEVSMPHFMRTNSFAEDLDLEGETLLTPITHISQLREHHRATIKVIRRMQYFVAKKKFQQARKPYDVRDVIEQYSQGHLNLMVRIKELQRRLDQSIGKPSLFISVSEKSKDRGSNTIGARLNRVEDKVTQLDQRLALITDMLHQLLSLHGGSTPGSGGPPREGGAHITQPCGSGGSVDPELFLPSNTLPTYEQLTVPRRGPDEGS

B-score, inactive:
Cc1cc(OCC(=O)N2CCN(c3ncccn3)CC2)ccc1Cl
CCOc1cccc(=O)c2c(C)n(CC3CCCO3)c(C)c12 (stereo not drawn)
O=S(=O)(c1ccccc1)c1nc(Cc2ccccc2)oc1N1CCOCC1
Cc1cc(C(C)(C)C)oc1C(=O)N(CC(=O)NC1CCCC1)Cc1ccc(Cl)cc1
COc1ccc(-c2oc3ncnc(NCCCO)c3c2-c2ccc(OC)cc2)cc1
COC(=O)[C@@H](Cc1ccccc1)NC(=O)NCCc1ccccc1
CCOC(=O)c1cccc(NC(=O)C2CCCN(S(=O)(=O)c3cnc[nH]3)C2)c1 (stereo not drawn)
COCCNC(=O)C(c1ccc(O)cc1)N(C(=O)CCC(=O)Nc1nccs1)c1ccc(C)cc1 (stereo not drawn)
CC(=O)NCc1ccc(S(=O)(=O)NC2CCN(Cc3ccccc3)CC2)cc1
O=C(COC(=O)c1cccs1)NCc1cccs1
O=C(N/N=C/c1cc([N+](=O)[O-])ccc1O)/C(=C\c1cccs1)NC(=O)c1ccccc1
CCOn1c(SC(C)C)nc2ccccc2c1=O
CC[C@@]12C(=O)N(c3ccccc3)C(=O)N1[C@H](c1ccc(Br)cc1)[C@@H]1C(=O)N(C(C)(C)C)C(=O)[C@@H]12
O=C(Nc1cccc(S(=O)(=O)Nc2ccc(Cl)cc2)c1)c1ccc2c(c1)OCCO2
CN1CCN(C2=NCCO2)CC1
COc1ccccc1N1N=C(c2cccs2)CC1c1ccccc1 (stereo not drawn)
O=C1N(c2ccccc2)C(=Nc2ccccc2)SC12CC2
CCN(CC)CCn1cnc2c1c(=O)[nH]c(=O)n2Cc1ccccc1
O=C1NC(=Nc2ccc(Cl)cc2)SC1Cc1cccc(Cl)c1Cl (stereo not drawn)
Fc1ccc(/C=N/n2c(COc3ccccc3)n[nH]c2=S)cc1
CN(C)/C=C(/C(=O)c1ccc(F)cc1)S(=O)(=O)c1ccc(F)cc1
N#Cc1cccc(Nc2c3c(nc4ccccc24)CCCC3)c1
CC(C)(O)C#Cc1ncc(C(F)(F)F)cc1Cl
CSc1ccccc1NC(=O)c1cc(C2CC2)on1
CCC(C)[C@H](NC(=O)N1c2ccccc2NC(=O)[C@@H]1C(C)C)C(=O)N[C@@H](Cc1ccccc1)C(=O)O (stereo partly drawn)
CCOC(=O)C1CCN(Cc2coc3ccc(Cl)cc3c2=O)CC1
O=C(CCl)Nc1ccc(Sc2ccc(NC(=O)CCl)cc2)cc1
O=C(Nn1c(-c2ccccc2)nc2ccccc2c1=O)c1ccc([N+](=O)[O-])cc1
CCOC(=O)c1sc(=NC(=O)c2ccc(Br)cc2)n(C)c1C
CC(NC(=O)Cn1cc(C(F)(F)F)cc(Cl)c1=O)c1ccccc1 (stereo not drawn)
C/C(N)=C(/C#N)C(=O)COC(=O)c1cc(-c2ccc(C)cc2)nc2ccccc12
CCC(=O)Nc1ccc(C(=O)Nc2ccc3c(c2)C(=O)N(CC2CCCO2)C3=O)cc1 (stereo not drawn)
NS(=O)(=O)c1ccc(CCNC(=S)Nc2ccc(S(N)(=O)=O)cc2)cc1
CC(=O)Nc1ccc(N2C(=O)CCC2=O)cc1C
COc1ccc(S(=O)(=O)N2CCCC(C(=O)NCCCn3ccnc3)C2)cc1OC (stereo not drawn)
COc1ccc2c(c1)CCc1cn3ncc(C#N)c3nc1-2
CSC1=N/C(=C\C=C\c2cccs2)C(=O)S1
CC(NC(=O)COC(=O)c1ccc2c(c1)OCO2)c1ccccc1 (stereo not drawn)
O=C(CC(NCCN1CCOCC1)C(=O)O)Nc1cccc(Cl)c1 (stereo not drawn)
COc1ccccc1C(=O)NC(CCSC)C(=O)NNC(=O)c1csc(N2CCOCC2)n1 (stereo not drawn)
Cc1cc(C)cc(OCC(=O)Nc2ccc(S(=O)(=O)Nc3ccccn3)cc2)c1
CC(=O)NCC(=O)NC1CCCc2c1cnn2-c1ccccc1F (stereo not drawn)
Cn1nc(C(F)(F)F)cc1C(=O)O
NC(=O)c1cc(-c2cccnc2)nc2ccc(Br)cc12
CC(Nc1ccccc1)c1cccnc1 (stereo not drawn)
CCOC(=O)C1(Cc2ccccc2C(F)(F)F)CCN(C(=O)c2cc(C)n(C)n2)CC1
CCC(C(=O)OCC(=O)Nc1ccc(C(=O)Nc2ccc(OC)cc2)cc1)c1ccccc1 (stereo not drawn)
CON(C)S(=O)(=O)c1ccc2c(c1)NC(=O)C1CCCN21 (stereo not drawn)
Cc1nc(Nc2ccccc2F)c2nnn(Cc3ccccc3Cl)c2n1
CCN1CC=C2C(C#N)=C(N)C(C#N)(C#N)[C@H](c3ccoc3)[C@H]2C1
O=C(c1c(F)cccc1Cl)N1CCN(c2ccccn2)CC1
CC(=O)c1ccc(-c2ccc(Cn3c(C)nc4cc(N)c(C)nc43)cc2)cc1
Cc1cc(C)n(-c2nnc(C)n2NC(=O)c2cccc(Cl)c2)n1
CC1c2nc3ccccc3n2C(CC(=O)NCCCN2CCOCC2)C(=O)N1Cc1ccccc1 (stereo not drawn)

B-score, active:
C=CCOc1cccc(C2C(C(=O)c3ccc(C)o3)=C(O)C(=O)N2c2nnc(C)s2)c1 (stereo not drawn) 11
CC(C)OCCCNc1ncnc2c1[nH]c1ccc(F)cc12 9
COc1cccc(CNCCc2c[nH]c3ccccc23)c1OCc1ccccc1F 8
O=C(NNC(=S)NC(=O)c1cn(-c2ccccc2)nc1-c1ccccc1)c1ccncc1 6
Cc1c(C(=O)OC(C)C)sc(NC(=O)c2cccnc2)c1C#N 9
CCn1c(C)c(C)c2cc(C(=O)N3CCN(c4cccc(C)c4C)CC3)ccc21 10
C=CS(=O)c1sc(Cl)c(N2CCOCC2)c1[N+](=O)[O-] (stereo not drawn) 7
Cc1ccc2nc(C)c3c(c2c1)N(c1ccccc1)CC3 7
CCc1noc(C)c1C(=O)Oc1ccc(N(C)S(=O)(=O)c2ccc(C)c(C)c2)cc1 9
CC1(C)CC(N2CCN(C(c3ccccc3)c3ccccc3)CC2)=CC(=[N+]2CCCCC2)C1 9
Cn1nccc1C(=O)NC1CCCc2c1cnn2-c1ccc(F)cc1F (stereo not drawn) 9
CC(C)=CCc1c(O)c(CC=C(C)C)c2occ(-c3ccc(O)cc3)c(=O)c2c1O 11
CCCCCC(O)c1cccc(OCc2ccc3ccccc3n2)c1 (stereo not drawn) 6
CCn1c(/C=C/Nc2ccccc2)[n+](CC)c2ccc(C(=O)OCC(F)(F)F)cc21 9
